Rows were chosen to be rich in hits. Some 21% of all compounds tested hit in one or more screens of this group.
Pf growth 48h: Primary qHTS for delayed death inhibitors of the malarial parasite plastid, 48 hour incubation; P. falciparum luciferase growth in erythrocytes, 48 h; Potency, µM (top dose mostly 28.7 µM), for inactives: at the highest dose activity change, negative = inhibition, actives largely listed as inhibitors; 5.9% of 310,000 active; further: potency means the concentration at half of the fitted maximal effect; on the % scale 0 is the no-effect control and ±100 the full control effect
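Erythrocytes infected with P. falciparum carrying an integrated firefly luciferase reporter (2% hematocrit, 0.1% parasitemia final) were exposed to compounds in RPMI 1640 with 0.5% Albumax at 37 C, 5% CO2. Growth inhibition was scored as reduced luminescence.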
Pf growth 96h: Primary qHTS for delayed death inhibitors of the malarial parasite plastid, 96 hour incubation; P. falciparum luciferase reporter growth, 96 h; Potency, µM (top dose mostly 28.7 µM), inactives show at the top dose activity change, negative = inhibition, most hits filed as inhibitors; 6.9% of 320,000 active; further: potency means the concentration at half of the fitted maximal effect; on the % scale 0 is the no-effect control and ±100 the full control effect
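Infected RBCs, 2% Hct / 0.05% parasitemia final; luciferase-reporter P. falciparum; cpd 96 h, 37 C, 5% CO2; luciferase detection reagent; luminescence.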
AMA1-RON2 inh: qHTS for Inhibitors of AMA1-RON; Towards Development of Antimalarial Drug Lead: Primary Screen | AlphaScreen AMA1-biotinylated RON2 peptide binding | Potency, µM (titrated, usually from 58.2 µM), without a hit: top-dose activity change, negative = inhibition, most hits filed as inhibitors | 0.2% of 360,000 active | AID 720542, 2013;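 further: potency means the concentration at half of the fitted maximal effect; 0% = vehicle wells and -100% = peptide control; nearly all actives have a fitted effect of over 45% in size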
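AMA1 (3D7) with his tag at 25 nM final met compounds first, then biotinylated RON2 peptide at 25 nM; detection used donor plus acceptor beads, 10 µg/mL apiece, read by AlphaScreen after 30 min at room temperature.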
CHX counter: Cycloheximide Counterscreen for Small Molecule Inhibitors of Shiga Toxin; max response, %; 12% of 300,000 active; cell reporter, cycloheximide protein synthesis inhibition counterscreen; in the data active means max response mostly above about 13%, no sharp cut-off; inactive means mostly below about 14%; further: read at 38.3 µM for the half of the compounds with a filed dose; 0% is about no effect
Shiga inhibitor: A qHTS for Small Molecule Inhibitors of Shiga Toxin; 9.2% of 290,000 active; inhibition, % at 38.7 µM; Vero cells, Shiga toxin protein synthesis inhibition reporter; in the data active means inhibition mostly above about 28%, no sharp cut-off; inactive means mostly below about 43%; further: 0% is about no effect
HCV inh: qHTS Assay for Inhibitors of Hepatitis C Virus (HCV) | AID 651820, 2012 | 3.4% of 340,000 active | Huh7.5.1 HCVcc-Cre infection, luciferase reporter, 44 h | Potency, µM (titrated, usually from 41.8 µM), for the others: at the top dose activity change, negative = inhibition, most hits filed as inhibitors; further: potency means the concentration at half of the fitted maximal effect; on the % scale 0 is the no-effect control and ±100 the full control effect
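Cells seeded at 1,000/well and cultured 4 h, then compounds added followed by HCVcc-Cre virus (~0.5 moi). After 44 h further culture, luciferase substrate was added, plates held 15 min at room temperature, and luminescence read for 15 sec.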
* marks the source's active call; other numbers are inactive results; ? = inconclusive; / = no result shown; + = active, no number; [ ] = dose if it differs, or a comment. Unless noted, the call rests on the fitted dose curve; in most records, active means well fitted curve in the direction sought with a large enough effect; inconclusive means small, poorly fitted or top-dose-only effect, or another doubt; inactive means no such curve, though single readings can be large; an effect the other way counts as inactive or inconclusive.

SMILES	Pf growth 48h	Pf growth 96h	AMA1-RON2 inh	CHX counter	Shiga inhibitor	HCV inh
CCCCCCN(C(=O)CCCCCN1C(=O)NC(c2ccc(-c3ccccc3)cc2)C(C(=O)OCc2ccccc2)=C1C)C(C(=O)NCCCC)c1cccc(C(=O)OC)c1 (centres undefined)	1.85µM*	1.65µM*	/	-3.6	-4.9	/
Cc1cccc(/C=N/NC(=O)c2ccncc2)n1	-1.4%	97.0%	81.9%	1.2	-14.1	3.6%
CCC(CC)C(=O)N1N=C(c2ccc(NS(C)(=O)=O)cc2)CC1c1ccc(C)cc1 (centres undefined)	?	5.22µM*	-10.9%	6.8	10.0	?
CCOc1ccc(NC(=O)C2C3CC/C=C\CCC32)cc1 (centres undefined)	77.3%	?	-3.1%	16.8*	34.5	7.3%
Cc1cc(C)n2c(SCc3cccs3)nnc2n1	19.3%	/	1.4%	15.4*	+	7.0%
O=C(CC(C(=O)O)c1ccc(Cl)cc1Cl)c1ccc(Cl)cc1 (centres undefined)	-5.8%	31.4%	-5.8%	-1.0	-5.7	2.8%
CCOc1ccc(NC(=O)CCc2nnc3ccc(N4CCC5(CC4)OCCO5)nn23)cc1	-6.9%	52.4%	3.4%	-6.4	23.7	17.8%
COc1ccc(C[C@H]2CN3C(=NC[C@@H]3C(C)C)N2C[C@H](C)NC(=O)c2ccc(C)c(Br)c2)cc1	?	2.94µM*	-5.7%	0.7	-14.6	-8.8%
O=C(NCc1cc([N+](=O)[O-])ccc1O)c1cccc(NS(=O)(=O)c2ccccc2)c1	-16.1%	?	8.5%	-3.5	-17.9	/
Cc1cccc(C)c1NC(=O)C(CCc1ccccc1)n1c(=O)c(-c2ccccc2)nc2ccccc21 (centres undefined)	/	/	14.4%	/	/	/
COc1cc(C(=O)OCCc2cc3ccccc3c(=O)o2)cc(OC)c1OC	?	?	0.2%	/	/	3.55µM*
Cc1ccc(C(=O)/C=C/c2ccc(Br)cc2)o1	?	90.7%	-11.3%	-2.1	-7.4	?
O=C(O)c1ccc2c(c1)SC1=NS(=O)(=O)CCN12	20.3%	-1.8%	-9.2%	-0.8	7.4	5.1%
O=C(CCN1Cc2ccccc2C1)c1ccc2c(c1)OCCO2	?	/	2.7%	19.0*	37.4	-12.9%
O=C(CC[C@H]1O[C@@H](n2ccc(=O)[nH]c2=O)[C@H](O)[C@@H]1O)NCC1CCCO1 (some centres undefined)	/	/	-1.5%	/	/	/
Cc1c(Cl)cccc1NC(=S)NCc1cccs1	?	-1.7%	14.2%	8.8	9.8	?
O=C(NC(=S)Nc1cc(Cl)ccc1Cl)c1ccco1	/	/	48.5%	/	/	/
Cc1ccc(C(C)C)c(OCc2ccc(C(=O)N/N=C/c3cccc(O)c3O)cc2)c1	1.65µM*	2.62µM*	40.8%	28.7*	+	22.4µM*
CN(CCc1ccccc1)C(=O)c1ccc(NC(=O)Cc2ccc(NC(=O)C3CCCN(S(=O)(=O)c4cccc([N+](=O)[O-])c4)C3)cc2)cc1 (centres undefined)	/	/	0.7%	/	/	?
CC(C)c1nc(SCC(=O)N2CCc3ccccc32)n[nH]1	76.2%	35.2%	19.2%	20.8*	47.3	-0.8%
Cc1ccc(S(=O)(=O)N2CCC[C@H]2C(=O)NC2CCCCC2)cc1	/	/	-9.4%	/	/	-8.2%
O=C(C1CC1)N(CCN(C(=O)C1CC1)c1ccccc1)c1ccccc1	0.0026µM*	-5.6%	2.8%	-6.2	17.5	-13.3%
COCCNC(=O)C(c1ccc(C)o1)N(C(=O)Cn1nnc2ccccc21)c1ccccc1 (centres undefined)	-18.7%	?	-6.0%	-0.4	-7.9	17.7%
OC(COc1ccc2c(c1)CCC2)Cn1cnc2ccccc21 (centres undefined)	10.4µM*	29.5%	-1.3%	22.7	74.2*	?
N#Cc1ccc(S(=O)(=O)N2CCC(C(=O)N3CCN(Cc4ccc5c(c4)OCO5)CC3)CC2)cc1	?	?	8.2%	/	/	10µM*
SMILES	Pf growth 48h	Pf growth 96h	AMA1-RON2 inh	CHX counter	Shiga inhibitor	HCV inh
Cc1ccc(C)c(OCc2ccc(C(=O)Nc3ccc([N+](=O)[O-])cn3)o2)c1	?	-40.2%	-4.8%	/	/	2.51µM*
NC(=O)C1CCN(C(=O)CSc2nc3ccccc3[nH]2)CC1	/	12.1%	-1.6%	9.6	-6.0	13.9%
COc1ccc(C(=O)Nc2ccc(Cl)cc2C(=O)NCc2ccco2)cc1OC	10.4µM*	21.9%	-7.7%	42.5*	54.6*	?
O=C(Nc1ccc(F)cc1)c1ccc(C(=O)N2CCCC(O)C2)cc1 (centres undefined)	0.7%	100.7%	23.2%	/	/	7.8%
Cc1cn(CC(=O)NCC(C)c2ccccc2)c(=O)[nH]c1=O (centres undefined)	/	/	1.1%	/	/	19.7%
CC1CC(C)CN(S(=O)(=O)N2CCC(C(=O)NCCc3ccccc3)CC2)C1 (centres undefined)	14.5%	-13.3%	-4.6%	-3.6	-6.7	-8.1%
Nc1c(-c2ccccc2)cnn1-c1cccc([N+](=O)[O-])c1	52.7%	70.5%	-7.4%	31.1*	80.9*	-20.5%
Cc1ccc(NC(=O)c2ccc(S(=O)(=O)N3CCC(C)CC3)cc2)cc1	10.4µM*	/	-3.3%	-2.7	20.4	-12.2%
COCCOCC(O)CN1CCN(c2ccc(C)cc2)CC1 (centres undefined)	-6.0%	?	14.1µM*	4.8	14.4	7.9%
CCCCN1C(=O)c2ccc(C(=O)NC3=NCCS3)cc2C1=O	-6.2%	/	23.7%	20.2*	33.5	-16.0%
O=C(O)c1ccccc1NC(=O)c1ccccc1Nc1ccccc1	0.0%	-2.6%	-8.0%	14.3	29.9	3.5%
CC(=O)c1ccc(N2CCN(C(=O)CCC(=O)Nc3ccc4nc(N5CCN(C)CC5)cc(C)c4c3)CC2)cc1	9.28µM*	5.1%	-14.4%	-0.6	2.0	8.91µM*
O=C(Nc1ccc(S(=O)(=O)Nc2ncccn2)cc1)c1ccc2ncsc2c1	?	?	?	9.2	17.3	-12.5%
C=CC1=C(C(=O)O)N2C(=O)[C@@H](NC(=O)C(N=O)c3csc(N)n3)[C@H]2SC1 (some centres undefined)	-10.7%	2.0%	/	3.4	-3.5	/
O=C(NC(=S)NCCO)c1sc2ccccc2c1Cl	267.6%	-10.7%	49.2%	51.3*	111.3*	7.9%
O=C(O)CCC(=O)Nc1ccc(-c2nc3ccc(C(=O)c4ccccc4)cc3[nH]2)cc1	66.8%	?	-5.9%	21.5*	/	-10.8%
COc1ccccc1C(=O)NCCOc1ccc(C(C)(C)C)cc1	?	14.7µM*	24.4%	0.9	-5.0	-19.9%
CCOC(=O)c1sc(=NC(=O)COc2ccc(Cl)cc2)n(C)c1C	8.4%	?	-11.6%	-1.1	11.0	0.9%
COCCNC(=O)/C(C#N)=C/c1ccc(C(=O)O)cc1	5.0%	6.7%	13.7%	-2.7	-13.6	14.9%
COC(=O)c1ccc2nc(C3CCCCC3)c3c(c2c1)CCC3	/	/	12.0%	/	/	-10.4%

Assay outcomes (PubChem BioAssay)
